Reference: article PMC13494018
A number with no mark means an inactive call. The rule behind the calls is not given here.

Sequence of CD276, Q5ZPR3 (Q5ZPR3 whole entry): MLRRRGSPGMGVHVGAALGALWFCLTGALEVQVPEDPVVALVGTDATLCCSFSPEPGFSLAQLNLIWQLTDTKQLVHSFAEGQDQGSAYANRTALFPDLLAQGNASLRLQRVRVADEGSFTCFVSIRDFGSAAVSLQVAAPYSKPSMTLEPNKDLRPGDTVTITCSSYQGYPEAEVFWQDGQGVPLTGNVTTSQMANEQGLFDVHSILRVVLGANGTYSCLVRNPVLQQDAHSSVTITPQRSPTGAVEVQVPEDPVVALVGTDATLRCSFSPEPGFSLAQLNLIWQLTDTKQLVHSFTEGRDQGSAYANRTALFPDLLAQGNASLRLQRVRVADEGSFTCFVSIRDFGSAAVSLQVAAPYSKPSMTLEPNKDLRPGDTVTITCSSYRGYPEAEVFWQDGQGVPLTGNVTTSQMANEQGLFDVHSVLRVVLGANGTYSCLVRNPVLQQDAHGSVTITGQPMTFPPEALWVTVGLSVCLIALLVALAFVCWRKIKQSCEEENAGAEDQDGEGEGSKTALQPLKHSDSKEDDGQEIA
Sequence of PDL1, Q9NZQ7 (Q9NZQ7 whole entry): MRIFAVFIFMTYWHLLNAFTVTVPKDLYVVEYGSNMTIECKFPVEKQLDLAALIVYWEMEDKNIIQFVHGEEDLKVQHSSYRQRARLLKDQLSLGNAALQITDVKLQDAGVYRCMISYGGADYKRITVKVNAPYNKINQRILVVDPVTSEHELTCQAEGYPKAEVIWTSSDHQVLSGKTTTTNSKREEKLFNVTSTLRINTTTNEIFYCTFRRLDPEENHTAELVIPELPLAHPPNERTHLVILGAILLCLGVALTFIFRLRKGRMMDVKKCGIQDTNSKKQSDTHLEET

Row | Binder | binding in a display sort (CD276, Q5ZPR3) | binding in a display sort (PDL1, Q9NZQ7)
1 | d6r1_design_ppi_1169_dldesign_0_cycle1_af2pred (protein) ELEEEVERAVEEAREAAERAREAGKANPALAPQLEAVVRFLETAAEYARESGEEGTEALKEAVEAARGMAEAALAA | not found | 
2 | d6r1_design_ppi_1043_dldesign_0_cycle1_af2pred (protein) AQASIQRGAQAANALMAAAAGYYAKKYKGPLGEKAKAAADQAAALAAQSAANPATAQANAQQASALLDELLKEVKAYEE | not found | 
3 | d6r1_design_ppi_1068_dldesign_0_cycle1_af2pred (protein) APAVLLAQAQKSAELALKALELGYNEAAVLFLQAASYFFAGAVNPATAATYAAKGVELIEKGLALLKAAS | not found | 
4 | d6r1_design_ppi_1056_dldesign_0_cycle0_af2pred (protein) AAAAAAAAQAETDALADEARELAAKAAEKIDPEKGALLKELTDYYAAKARSGTDEAGRTGLRALLSAARNIVS | not found | 
5 | d6r1_design_ppi_973_dldesign_0_cycle1_af2pred (protein) EQKKAAEEAAKAIKEAAKKAKELGDEATANGLQAIATALKNAVEAGDYKAAAELAKIGAAQAATLPELAPLAKKIEKLAKKIEE | not found | 
6 | d6r1_design_ppi_829_dldesign_0_cycle0_af2pred (protein) EEAKKKAEELIAEVKAYADAAAAAAAAAGAARGAAAAALAAAAIAGIKNIAKAAEEEIKEAAEDPEKQKEIAERAKENIDKILAVALG | not found | 
7 | d6r1_design_ppi_761_dldesign_0_cycle0_af2pred (protein) AEEKERLKELAKFAKEALKKVEELRAAIKANADDPAAVAAARDAMIALAKEAAEKDAEVGNAVMIALGDPEKGVEKLKEVTEKLEKAA | not found | 
8 | d6r1_design_ppi_719_dldesign_0_cycle0_af2pred (protein) AAAAAAEAARQASAEKAKQLGLDLAEDARRLTEAGGSPAAVQAALNSAEAVARNLAAMGEVGKPFAEEVLKAAEEARKLAA | not found | 
9 | d6r1_design_ppi_1061_dldesign_0_cycle1_af2pred (protein) AAAALAAAAAIAATLLAAGKAGDAATAAAALYGAALVLALADPAYAEVYDAVARAVSPAARAAGGAAAIALLAAAQA | not found | 
10 | d6r1_design_ppi_821_dldesign_0_cycle1_af2pred (protein) AAAQARAEARALNERARALLAAAPVGRAAEAEALATRALGLALAHREAFSNAEMTDILRTLARAAGAARQQAA | not found | 
11 | d6r1_design_ppi_833_dldesign_0_cycle0_af2pred (protein) MTPMSAAVAAAEEAIAAATAADPERGGRIAQEAFRGLAQATAIYVTQGKAAGDAAAEELRKRFEAEKAKVEAEAA | not found | 
12 | d6r1_design_ppi_759_dldesign_0_cycle0_af2pred (protein) MAKVEQLLNNAKAYAGAAENAARTHSENPELQKLAKEAKEYYEKAEKAYKEGKLKEAEEYAKKAIEKAAEAFSLLQ | not found | 
13 | d6r1_design_ppi_1028_dldesign_0_cycle0_af2pred (protein) AAAIAATKAELAKGKALLAKAKAAPAAAWNEALAAELRAAANALNRAATALLAAGGDTALAVEATETAVELLKAAGEINRA | binds (active) | 
14 | d6r1_design_ppi_1146_dldesign_0_cycle1_af2pred (protein) AEEEAAKLKAQADGLDTIATALIEQAKTGDAAVARGAAAAAVSLAKKAAELYKRAAKLAGDEKFGKEQAKKQKAKAKEAKEVAEKKAA | not found | 
15 | d6r1_design_ppi_785_dldesign_0_cycle1_af2pred (protein) AAAASAAQTATITRAAVASGNTFDAARAGAEMLHYQDPAVGEEVAKTVEEAKKLSPEEAKAAILAKFDAIAARYA | not found | 
16 | d6r1_design_ppi_1193_dldesign_0_cycle0_af2pred (protein) EEERQQLLAEAEALFARANALLPAAAAAGSEATALVVESLEYASKAARLAREGGDLEEAQKLLEKAKKYLAEAEKLIAA | not found | 
17 | d6r1_design_ppi_1088_dldesign_0_cycle1_af2pred (protein) GQAGTAKALINMARIGAKLGEEAYEVLKTIFETLANMIADPAWAEGGRAAREAIYAITMEIDPELAKRVLEEVE | not found | 
18 | d6r1_design_ppi_699_dldesign_0_cycle1_af2pred (protein) EEEAKEKIREAAKEAAAAAKAQDPAHAPLIEAAAKEIAEAAEKGLVEAQEKANALARAHPEAAQHFSLIFAFAAQAYAEAR | not found | 
19 | d6r1_design_ppi_759_dldesign_0_cycle1_af2pred (protein) AAETERALRNAKAYATAAEHAAKAHPESPELKKLAAEAKAYYKKAAAAYAAGKKEEALKYAQKAIEKAAEAFSLLS | not found | 

Row | Binder | binding in a display sort (CD276, Q5ZPR3) | binding in a display sort (PDL1, Q9NZQ7)
20 | d6r1_design_ppi_1013_dldesign_0_cycle0_af2pred (protein) SAEVQALLEEARRHIARAQKLLVAGNKEEALKEAEEAKKLAEEAKKLAADDPELAKSAEGLIKLAEAVIESAKA | not found | 
21 | d6r1_design_ppi_812_dldesign_0_cycle0_af2pred (protein) SAELAERLRRISELFRKAIESGVEEAKRYVEEAAREFARLSGDEERGRELAREAKEAVELGEEGKEAVRAVAQRMLLYGAQAA | not found | 
22 | d6r1_design_ppi_1033_dldesign_0_cycle1_af2pred (protein) AAEEEAKNAQVRQLAAQAFSYNLLADAAKQLAAAKGPEYEAKAKEYQAKAAAYKAEAEALNPEVFAAALAEVQAKYDAAL | not found | 
23 | d6r1_design_ppi_900_dldesign_0_cycle1_af2pred (protein) GEEAAREAEELERRAEELEELARRARELSAEELTEAALEAVRLANRAHALMTAGAPPEVAARLQEVAARALEAAERLSREAREKRA | not found | 
24 | d6r1_design_ppi_887_dldesign_0_cycle1_af2pred (protein) AAVEEATAKAKELREKATKLALEGIRTGNQELVEKAKEKAEKAKELGESSNEEAKEYAKVALAVAEMAKAAL | not found | 
25 | d6r1_design_ppi_807_dldesign_0_cycle1_af2pred (protein) AQAKRVSLAAALALLNSAIDAAADPKSAAALAEQAADLLESTGEAAPLGKKAKEAAKLLLEDPEKGKALAKEVAKKAAELLAKT | not found | 
26 | d6r1_design_ppi_911_dldesign_0_cycle1_af2pred (protein) GAAERTGRALANTAVAFAKSGSEEEAVAFATQMAEQIAALPGAEAAVARMAEELAKVLSPEAAAKVREAAAAILAKAAA | not found | 
27 | d6r1_design_ppi_695_dldesign_0_cycle1_af2pred (protein) EAAARQAAINAAALAVAKAVVDKAFADQSPAVVAGAKTMVTMIVNLYADPAKRPQAEALAENSHPAVREAVDAGLAAAAALAAA | not found | 
28 | d6r1_design_ppi_658_dldesign_0_cycle1_af2pred (protein) LEEELEKAKNEAKLLLAEAAATLLATDAKGQKAAQLLAAAIAYLDTDPEQALKDAKEALKLVPDSEKVKKALEATEKALELKKKI | not found | 
29 | d8r1_design_ppi_530_dldesign_0_cycle0_af2pred (protein) AAALAAALAAAAEAAAAAEAEAVAAAVSETVAAAARAAIKSFESGANKELAKQAMAAASAAGAAMKAGDTAAAQQYAAQTQALVAQIA |  | not found
30 | d6r1_design_ppi_848_dldesign_0_cycle1_af2pred (protein) AAGEKALEILKKTAQALLKNAPLLTAEAAAKLAKVIIDAAWAAAKKIGPEAEKVAKEVKALAKEAVAAAAAAAKARAA | not found | 
31 | d6r1_design_ppi_1105_dldesign_0_cycle1_af2pred (protein) AEKERLKEAAKRSAEKARELAKAGYALGAKAAILAAVRAAKEAGDAELVKEVLEVAKEAAKHPEVKPALEEAKKALEEVKK | not found | 
32 | d6r1_design_ppi_801_dldesign_0_cycle0_af2pred (protein) AALAALTAEANARANAILGRAFAEALARTRAGESPAPVFAAAAAELRRLGEESNPEGRAIADSGIALLQAAA | not found | 
33 | d6r1_design_ppi_1068_dldesign_0_cycle0_af2pred (protein) MAAELTAKAQEAVERAAAAEAAGLKEAATLYLKAAAYYHAGAVNPATAAENAAKGEEYLAQAEALEKAAA | not found | 
34 | d6r1_design_ppi_1117_dldesign_0_cycle0_af2pred (protein) SQQQTQQAQQQAQATIAQTQAARDELKKLAADPEARAAAESAAQQLAVAQDLNASGTLVGAQAALAMAQQALAVATATLAKAKAA | not found | 
35 | d6r1_design_ppi_1153_dldesign_0_cycle0_af2pred (protein) TEAAAALLRKTIAALERRVERAPEMSLEEAKALAESAKVLLEAGKAVPEVAAAAEELYKRAEEVAKKKAEEAAA | not found | 
36 | d6r1_design_ppi_1193_dldesign_0_cycle1_af2pred (protein) MEELKKLKEEAEKLFQKARDIMPQAVKAGNEAVSKVVEAQKYATEAAKLAKEGGDLEEAKKKYEKAKKYYEEALKLIAA | not found | 
37 | d6r1_design_ppi_617_dldesign_0_cycle1_af2pred (protein) AAAQAQQLMNEALALLFEAARKAPDPSEILRAASKAAQGHLSGSLAEEALAYIREVAEKYPEVAELINEAAELYAQAAKL | not found | 
38 | d6r1_design_ppi_848_dldesign_0_cycle0_af2pred (protein) AAAETGLKILEATVQALLKNASKYSAEAVKKLSEVLKASAEAEAKAGGEKLKERAKEIKKLAEEAEKKAKEAAKAKAE | not found | 
